The source of these data is PubChem BioAssay (NCI).

About 83,000 compounds went through this panel and 20% of them were active in at least one assay; those are over-represented in the sample as a whole.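 Treatment: one concentration, 48 hours, 96-well format. Scoring: percent growth, with anything below 10 considered active.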 A number with no mark means an inactive call. The source made the active and inactive calls.

Some test systems named below: SR leukemia; RPMI-8226 leukemia; OVCAR-8 ovarian; OVCAR-5 ovarian; OVCAR-4 ovarian; SK-OV-3 ovarian; IGROV1 ovarian; OVCAR-3 ovarian; HS 578T breast; NCI/ADR-RES ovarian.
Experiment in all cases: NCI-60 one-dose screen, 48 h (100 = growth as untreated, 0 = no growth, -100 = all killed)
Holding throughout (conditions): 10 µM unless noted

On to `O=C(Nc1ccc(Cl)cc1)Oc1c(Cl)c(Cl)c(Cl)c(Cl)c1Cl`, for which the growth is 93.6% with SR leukemia; 90.5% in the assay on RPMI-8226 leukemia; 99.9% with OVCAR-8 ovarian; 94.6% in the assay with OVCAR-5 ovarian; 88.6% in the assay on OVCAR-4 ovarian; 90% in the assay on SK-OV-3 ovarian. The growth in the assay on IGROV1 ovarian was 85.9%; in the assay with OVCAR-3 ovarian, 98.8%; in the assay on HS 578T breast, 87.8%; in the assay with NCI/ADR-RES ovarian, 94%.

`CCN(CC)c1ccc(CNc2cc(C)nc3ccccc23)cc1`: the growth in the assay on SR leukemia is 50.5%; in the assay with RPMI-8226 leukemia it was 41.7%; in the assay with OVCAR-8 ovarian it was 63.2%; in the assay on OVCAR-5 ovarian, 73.2%; in the assay with OVCAR-4 ovarian it was 52%; with IGROV1 ovarian, 74.8%. The results for the growth with OVCAR-3 ovarian, with HS 578T breast and in the assay on NCI/ADR-RES ovarian were 63.7%, 85.6% and 47.7%, respectively.

In the case of `Cc1cccc(Oc2ccc(Nc3ncnc4ccc(NC(=O)CN5CCN(C)CC5)cc34)cc2Cl)c1`, the growth in the assay on SR leukemia is 4.43% (active); with RPMI-8226 leukemia, -27.9% (active); with OVCAR-8 ovarian it was 13.2%; in the assay with OVCAR-5 ovarian, 68.2%; with OVCAR-4 ovarian, -13.5% (active); with SK-OV-3 ovarian, 6.73% (active). Moreover, the growth was -21.9% (active) in the assay on IGROV1 ovarian, 10.1% in the assay on OVCAR-3 ovarian, -2.13% (active) with HS 578T breast and 46.9% with NCI/ADR-RES ovarian.

Consider `CCOC(=O)c1c(C)nc2ccccc2c1/C=C/c1ccccc1`, for which the growth in the assay with SR leukemia was 60.3%; in the assay with RPMI-8226 leukemia, 42.2%; in the assay on OVCAR-8 ovarian, 53.8%; in the assay on OVCAR-5 ovarian, 97%; with OVCAR-4 ovarian it was 65%; in the assay on IGROV1 ovarian, 75%. Further, the results for the growth with OVCAR-3 ovarian, with HS 578T breast and in the assay with NCI/ADR-RES ovarian were 79.6%, 94.8% and 24.8%, respectively.

In the case of `O=S(=O)(Oc1ccc(Br)cc1)c1ccc(Cl)cc1`, the growth in the assay on SR leukemia is 98.3%; with RPMI-8226 leukemia, 99.7%; in the assay with OVCAR-8 ovarian, 106%; with OVCAR-5 ovarian, 92.5%; in the assay with OVCAR-4 ovarian, 98.9%; in the assay on IGROV1 ovarian it was 98.8%. Besides, the growth with OVCAR-3 ovarian is 98.3%; in the assay with HS 578T breast, 104%; with NCI/ADR-RES ovarian, 96.2%.

As to `Cc1nc2c(c(=O)[nH]1)C(c1ccccc1)c1ccc3ccccc3c1O2` (stereo not drawn), the growth is 19.3% in the assay with SR leukemia; 27.1% with RPMI-8226 leukemia; 34.5% with OVCAR-8 ovarian; 87.2% with OVCAR-5 ovarian; 64.2% in the assay with OVCAR-4 ovarian; 38.9% with IGROV1 ovarian. Further, the figures for the growth in the assay with OVCAR-3 ovarian, in the assay with HS 578T breast and with NCI/ADR-RES ovarian were 0.0339% (active), 22.6% and 14.6%, respectively.

On to `O=C1/C=C/[C@@H](O)[C@@H]2C[C@@H](O)C[C@H]2/C=C/CCC[C@@H](O)CCO1`, for which the growth in the assay on SR leukemia was 101%; in the assay on RPMI-8226 leukemia it was 126%; in the assay with OVCAR-8 ovarian it was 66.6%; in the assay with OVCAR-5 ovarian it was 113%; with OVCAR-4 ovarian it was 85.4%; in the assay with IGROV1 ovarian it was 108%. The growth with OVCAR-3 ovarian was 106%; in the assay with HS 578T breast, 41.9%.

Turning to `N#Cc1c(Nc2ccc(N3CCOCC3)cc2)nc(SCC(=O)c2ccc(Br)cc2)nc1-c1ccccc1`, the growth was 101% with SR leukemia; 111% with RPMI-8226 leukemia; 101% in the assay with OVCAR-8 ovarian; 95.6% in the assay with OVCAR-5 ovarian; 105% with OVCAR-4 ovarian; 95% in the assay on SK-OV-3 ovarian. Further, the growth with IGROV1 ovarian was 107%; in the assay on OVCAR-3 ovarian it was 105%; with HS 578T breast, 105%; in the assay with NCI/ADR-RES ovarian, 103%.

For `COc1ccc2c(c1)CCc1[nH]nc(-c3cc(OC)c(OC)c(OC)c3)c1-2`, the growth was -26.2% (active) in the assay with SR leukemia; 22.3% in the assay on RPMI-8226 leukemia; 7.98% (active) in the assay with OVCAR-8 ovarian; 56% with OVCAR-5 ovarian; 45.3% in the assay on OVCAR-4 ovarian; 25.5% in the assay with IGROV1 ovarian. The growth with OVCAR-3 ovarian was 1.01% (active); with HS 578T breast, 23%; in the assay with NCI/ADR-RES ovarian, 0.961% (active).

For `C=C(CNCCO)[C@@H]1CC[C@]2(CO)CC[C@]3(C)[C@H](CC[C@@H]4[C@@]5(C)CCC(N)C(C)(C)[C@@H]5CC[C@]43C)[C@@H]12` (stereo partly drawn), the growth in the assay with SR leukemia is -23.1% (active); with RPMI-8226 leukemia, -35.3% (active); in the assay on OVCAR-8 ovarian, 36.8%; with OVCAR-5 ovarian, 81.6%; in the assay on OVCAR-4 ovarian it was 64.6%; with IGROV1 ovarian it was 65.3%. Further, the growth in the assay with OVCAR-3 ovarian is 69.4%; in the assay with HS 578T breast, 51%; with NCI/ADR-RES ovarian it was 94.8%.

With `Cc1ccc2c(-n3nc(C#N)c(C#N)c3N)cc(=O)[nH]c2c1`, the growth was 90.5% with SR leukemia; 101% with RPMI-8226 leukemia; 85.9% in the assay on OVCAR-8 ovarian; 99.2% in the assay with OVCAR-5 ovarian; 89% in the assay on OVCAR-4 ovarian; 64.1% with IGROV1 ovarian. For the same compound, the growth with OVCAR-3 ovarian was 91.2%; in the assay with HS 578T breast, 107%.

Consider `C=C1C(=O)O[C@H]2[C@H]1CC/C(COC(=O)CSCSCC(=O)OC/C1=C/CC[C@@]3(C)O[C@H]3[C@H]3OC(=O)C(=C)[C@@H]3CC1)=C\CC[C@@]1(C)O[C@@H]21`, for which the growth was -16.4% (active) in the assay on SR leukemia; -31.2% (active) in the assay on RPMI-8226 leukemia; 5.96% (active) with OVCAR-8 ovarian; 30.1% in the assay on OVCAR-5 ovarian; 50.5% with OVCAR-4 ovarian; 104% with SK-OV-3 ovarian. Besides, the growth with IGROV1 ovarian is 0.96% (active); in the assay with OVCAR-3 ovarian it was -21.4% (active); with HS 578T breast, 23.1%; with NCI/ADR-RES ovarian, 62.4%.

With `CCCCCN(CCCCC)CC(O)c1cc(C)c2ccc3cc(C(C)C)ccc3c2c1` (stereo not drawn), the growth in the assay on SR leukemia was -12.9% (active); in the assay on RPMI-8226 leukemia, -18.6% (active); in the assay on OVCAR-8 ovarian, -35.9% (active); in the assay on OVCAR-5 ovarian it was -28.2% (active); in the assay on OVCAR-4 ovarian it was 19.4%; with IGROV1 ovarian, -12.8% (active). The growth with OVCAR-3 ovarian was -47.7% (active); in the assay on HS 578T breast it was -24% (active); in the assay on NCI/ADR-RES ovarian, -54.6% (active).

In the case of `CC(C)(C)n1cc(-c2ccnc(NCCCNS(=O)(=O)c3cccc4ccccc34)c2)c(-c2cccc(F)c2)n1`, the growth with SR leukemia was 27.8%; in the assay with RPMI-8226 leukemia, 65.4%; with OVCAR-8 ovarian it was 81.4%; in the assay with OVCAR-5 ovarian, 91.9%; in the assay with OVCAR-4 ovarian it was 78.1%; with IGROV1 ovarian it was 78.9%. In addition, the growth in the assay with OVCAR-3 ovarian is 90.1%; with HS 578T breast it was 91.4%; in the assay on NCI/ADR-RES ovarian it was 78.2%.
